Screens (PubChem)
ATXN2 expr inh – ATXN2 expression inhibition; HEK-293 ATXN2-luciferase reporter, luminescence, 24 h; Potency, µM (titrated, usually from 57 µM), inactives show top-dose activity change, negative = inhibition, most hits filed as inhibitors; 360,000 compounds, 0.72% hits; AID 1745845; note: potency is the fitted concentration of half-maximal effect; % is set by controls: 0 for no effect and ±100 for the full control effect; nearly all actives have a fitted effect of over 55% in size
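qHTS (up to 57 uM final) was run with 24 h compound exposure of reporter cells at 37 °C. Each well was multiplexed: SteadyGlo luminescence measured ATXN2-luciferase expression after a fluorogenic Gly-Phe-AFC viability readout (25 uM final).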
HepG2 viability – HepG2 cytotoxicity, counter-screen for TGF-b inhibitors; Potency, µM (top dose mostly 46.1 µM), for the others: at the top dose activity change, negative = cytotoxicity, usual class: cytotoxic; HepG2 CAGA-GFP viability, ATP luminescence, 18 h; 410,000 compounds, 0.76% hits; note: potency is the fitted concentration of half-maximal effect
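HepG2 CAGA-GFP cells (1000/well, DMEM with 1% FBS) received compound, then TGF-beta at 500 pg/mL final, and were incubated 18 hours at 37 degrees C. Viability was read by CellTiter-Glo luminescence. Media-only wells were set as complete cell-killing and DMSO as no toxicity.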
TGFb inhibitor – TGF-b pathway inhibition; HepG2 CAGA-GFP TGF-b/SMAD3 reporter, GFP fluorescence, 18 h; TGF-beta stimulated, 500 pg/mL final; Potency, µM (highest dose often 46.1 µM), without a hit: top-dose activity, negative = inhibition, hits mostly inhibitors; 410,000 compounds, 1.2% hits; note: potency is the fitted concentration of half-maximal effect; % is set by controls: 0 for no effect and ±100 for the full control effect; nearly all actives have a fitted effect of over 65% in size
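HEPG2 CAGA-GFP, 1000 cells/well; 2 h settle, 37 C; cpd via pin tool; TGF-b 500 pg/mL final; 18 h, 37 C; GFP imaging ex488/em500-530; %Activity normalised to -TGF-b and +DMSO controls; CRC fit, curve class.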
S2 tox – cell viability loss in ATXN counter-screen. S2 cells (HEK-293 line with an ATXN2-luciferase reporter) viability, CellTiter-Fluor protease fluorescence, 24 h. Potency, µM (highest dose often 56.7 µM), hits mostly cytotoxic. 400,000 compounds, 0.49% hits; note: potency is the fitted concentration of half-maximal effect; nearly all actives have a fitted effect of over 40% in size
IL1B secr inh – inflammasome signaling inhibition, IL-1 beta readout; THP-1 LPS/ATP IL-1B secretion, AlphaLISA, 16 h; hits give low values; activity change, % at 57.5 µM; 360,000 compounds, 4.7% hits; AID 743279; in the data active = activity change below about -50%; inconclusive = mostly about -30% to -49%; note: % is set by controls: 0 for no effect and ±100 for the full control effect
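THP-1 cells pretreated 1 hr with compounds (up to 57.5 uM final), then stimulated with LPS (250 ng/mL final) plus ATP (1.25 mM final); secreted IL-1B measured by AlphaLISA after 16 hr, decreased signal indicating inhibition.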
* = called active by the depositor; i = inactive; ? = inconclusive; . = not tested or not shown; [ ] = remark or other dose. Hits are enriched below; roughly 5.7% of the tested compounds scored in any of these assays. Unless noted, calls come from the whole dose curve; as a rule, active = well fitted curve in the direction sought with a large enough effect; inconclusive = small, poorly fitted or top-dose-only effect, or another doubt; inactive = no such curve, though single readings can be large; an effect the other way counts as inactive or inconclusive.

SMILES | ATXN2 expr inh | HepG2 viability | TGFb inhibitor | S2 tox | IL1B secr inh
Cc1cccc(N2CCN(C(=O)c3cc4ccc5cccnc5c4[nH]3)CC2C)c1 (centres undefined) | . | -35% | ? | . | .
CCN(CC)c1ccc(Nc2cc3n(c(=O)n2)CCc2cc(OC)c(OC)cc2-3)cc1 | -1% | 1% | 4% | i | -95*
COc1ccccc1NC(=O)CN1CCN(c2ccc(F)cc2)CC1 | -18% | -5% | -20% | i | 8
COc1ccc(NC(=O)CC2C(=O)N(c3ccc(C)cc3)C(=O)N2CCc2ccccc2)cc1 (centres undefined) | -2% | -25% | ? | ? | .
Clc1ccc2c(N/N=C/c3cccnc3)ccnc2c1 | ? | -19% | -26% | ? | 10
O=C(CN1C(=O)c2ccccc2S1(=O)=O)c1ccc2c(c1)OCCCO2 | 0.28µM* | -15% | ? | i | 19
CCCCC(=O)N(C)c1c(CC)nc2c(OCCC3CCCCC3)cccn12 | ? | -92% | ? | ? | -68*
CCc1nn2c(-c3ccco3)ccnc2c1-c1ccc(F)cc1 | 16% | 7% | 32% | i | .
COc1ccc(-c2ccc3nnc(SCC(N)=O)n3n2)cc1 | 26% | 7% | 1% | i | -6
C=C(C)COc1ccc(-c2ncncc2-c2ccc(Br)cc2)c(O)c1 | -13% | -22% | ? | . | -8
COc1ccc(NC(=O)NNC(=O)COc2ccc(Cl)cc2C)cc1OC | -3% | -24% | 4% | i | i
COc1ccc(-c2c(N)n[nH]c2C)cc1OC | . | 10% | -12% | i | 0
O=C(NCCCN1CCOCC1)c1cc2c([nH]c3ccccc32)c(-c2cccc(Br)c2)n1 | ? | -55% | ? | ? | -73*
Clc1ccccc1CNc1ncnc2c1c(-c1ccccc1)cn2-c1ccccc1 | . | -14% | 1% | . | .
O=C(NC(c1ccc(Cl)cc1)c1cnccn1)C1CCN(CCOc2ccc(F)cc2)CC1 (centres undefined) | -14% | -37% | -2% | i | ?
CC(=O)Nc1ccc(NC(=O)Nc2cccc(Cl)c2)cc1 | 24% | 2% | -2% | i | -2
CN1CCC(N(C)C(=O)c2sc3cc(F)ccc3c2Cl)CC1 | -9%[11.3 µM] | 2% | -19% | . | -20
CN(Cc1ccco1)C(=O)c1cc(NC(=O)C2CCC2)c2c(c1)nc(-c1ccncc1)n2C | . | . | . | i | .
CCOc1ccc(CCNC(=O)Cn2c(-c3cccs3)cc3cc(F)ccc32)cc1OCC | 22µM* | -62% | ? | 11µM* | .
Cc1ccc(CNCc2c(C(=O)O)n(Cc3ccccc3C)c3cc(C)ccc23)cc1 | 1% | 10% | 3% | i | .
O=C(c1ccccc1NS(=O)(=O)c1ccc(Br)cc1)N1CCOCC1 | 1% | -1% | 15% | i | -53*
CC(C)C[C@H]1CNC(=O)C(=O)N1C[C@@H]1CCCN1C[C@H](Cc1ccc(O)cc1)N1C[C@H](Cc2ccccc2)N(CC2CCCCC2)C(=O)C1=O | 4% | . | . | i | -59*
CCOc1ccc(-n2c(C)cc(C(=O)CCl)c2C)cc1 | 24µM* | -96% | 13µM* | . | -99*
Cc1ccc(NC(=O)c2ccc(NCCN)c([N+](=O)[O-])c2)cc1Cl | 8% | 18µM* | ? | i | -16
Fc1cccc(Cl)c1CSc1nnc(COc2cccc3cccnc23)o1 | -11% | -15% | -11% | ? | -51*
SMILES | ATXN2 expr inh | HepG2 viability | TGFb inhibitor | S2 tox | IL1B secr inh
CCOC(=O)c1c(C)[nH]c(C)c1S(=O)(=O)N1CCC(C(=O)Nc2ccccc2CC)CC1 | 3% | -5% | ? | i | .
COc1ccc(NC(=O)CN(C)C(=O)c2cn(-c3ccccc3)nc2-c2ccc(F)cc2)cc1 | ? | -35% | ? | ? | -53*
C=C1CCN(C(CC(C)C)C(=O)NCCCc2ccccc2)S(=O)(=O)c2ccccc21 (centres undefined) | . | -33% | 11µM* | . | .
COc1ccc(C(=O)/C=C/c2ccc(O)cc2)c(O)c1C/C=C(\C)CCC=C(C)C | ? | -117% | ? | . | -87*
O=C(CCCCCn1c(=S)[nH]c2cc3c(cc2c1=O)OCO3)N1CCN(C2CCCCC2)CC1 | ? | -52% | ? | ? | -74*
Cc1cccc(NC(=O)CSc2cn(CC(=O)N3CCOCC3)c3ccccc23)c1C | . | 1% | -1% | . | .
O=C(O)/C=C/c1ccc2ccccc2n1 | 10% | -35% | 9% | i | -71*
O=C(Nc1cccnc1)C1Cc2c(-c3ccc4c(c3)OCO4)ccnc2O1 (centres undefined) | ? | -16% | 8% | i | -57*
Cc1ccccc1OCC(=O)Nc1cc(S(=O)(=O)N2CCOCC2)ccc1N1CCCC1 | . | -13% | -21% | i | -21
O=C(CCS(=O)(=O)c1ccccc1)N(CCCN1CCOCC1)c1nc2c(F)cccc2s1 | ? | -73% | ? | . | -107*
COC(=O)Nc1ccc(SCC(=O)c2ccc(Cl)cc2)cc1 | -7% | -26% | -17% | i | -62*
Cc1ccc(NC(=O)/C=C\C(=O)N(c2ccc(C(C)C)cc2)C(C(=O)NCc2ccco2)c2ccc(Cl)cc2)cc1 (centres undefined) | . | -44% | ? | . | .
Cc1ccc(S(=O)(=O)Nc2ccc(O)c3cccnc23)cc1 | 22µM* | -161% | ? | ? | 74
ClCc1nnc(-c2cc3c(s2)CCCC3)o1 | -17%[11.3 µM] | -97% | ? | . | -105*
O=C(c1ccc([N+](=O)[O-])o1)N1CCN(c2nc3c(Cl)cccc3s2)CC1 | -31% | -56% | ? | ? | -79*
O=C(CN1C(=O)c2ccccc2S1(=O)=O)c1ccc(F)cc1 | . | 3% | 3% | i | 12
COc1c(C)cccc1C(=O)Nc1ccc(Cl)c(-c2nc3cc(C)ccc3o2)c1 | -17% | -16% | ? | i | .
CCc1ccc(-n2cc(-c3ccc(F)cc3)[n+]3c2SCCC3)cc1 | ? | -36% | -15% | i | -91*
CCCCCCN1C2=NCCN2c2ccccc21 | -24% | -19% | 0% | i | -21
O=C1C=C(O)c2cccc(O)c2C1=O | -18% | 3% | -1% | i | 15
COc1ccc(NC(C)=O)c(C)c1 | -7% | 52% | 7% | i | -2
